# Assay results from PubChem BioAssay (NCATS).
# Results filed as inconclusive are left out. Values without a mark were called inactive. The source made the active and inactive calls. The call rests on the fitted dose curve; in most records, active means well fitted inhibition curve with a large enough effect; inconclusive means small, poorly fitted or top-dose-only effect; inactive means flat fitted curve, though single readings scatter.
# Biological target: Glutathione peroxidase 1 (Homo sapiens) (UniProt P07203)
# Experiment: Primary qHTS Assay for Inhibitors of Recombinant Selenoprotein Glutathione Peroxidase 1 (GPX1) (AID 1845191); further: nearly all actives have a fitted effect of over 65% in size
# Details: recombinant GPX1, GR-coupled NADPH fluorescence, 15 min; series mostly up to 27.7 µM; activity, negative = inhibition: at the top concentration
# Procedure, shortened: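 Recombinant GPX1 (10 nM final) was preincubated with compound for 30 min at room temperature, then reacted with 1 mM GSH, 0.5 mM CHP, 0.5 mM NADPH and 100 nM glutathione reductase; NADPH fluorescence (340/450 nm) was read at 0 and 15 min.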
# On the % scale 0 is the no-effect control and ±100 the full control effect.
# Glutathione peroxidase 1 (Homo sapiens), sequence (P07203 whole entry, looked up): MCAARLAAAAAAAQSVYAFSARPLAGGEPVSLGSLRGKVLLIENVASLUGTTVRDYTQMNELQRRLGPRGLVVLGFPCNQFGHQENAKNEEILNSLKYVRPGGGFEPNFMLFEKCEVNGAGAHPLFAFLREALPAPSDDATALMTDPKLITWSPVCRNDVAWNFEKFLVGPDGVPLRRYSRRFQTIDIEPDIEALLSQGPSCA
Structure (SMILES),"activity, negative = inhibition",outcome
COc1ccc2c(c1)C=C1Cn3c-2c(C2CCCCC2)c2ccc(cc23)C(=O)NS(=O)(=O)N(C)CCOCCN(C)C1=O,-29.4% [at 48.8 µM],–
C=C1CC2C3(C)C(O)CC(=O)C(C)(C)C3C(O)C(OC(C)=O)C2(C)C2C(=O)OC(C)(C(=O)OC)C(=O)C12C (centres undefined),0.391%,–
CCC(C)/C=C(C)/C=C/C1=CC2=CC(=O)C(C)(O)C(OC(C)=O)C2CO1 (centres undefined),-15.5%,–
Cn1nccc1-c1ccccc1Oc1ccc(S(=O)(=O)Nc2nccs2)cc1C#N,-17.4% [at 48.8 µM],–
COc1cccc(C)c1C(=O)O[C@@H]1C[C@H](O[C@H]2[C@H](O)C[C@H](O[C@@H]3CCC[C@H]4[C@H]3C=C[C@@H]3CCCC/C=C/[C@H]5C=C(C(=O)O)[C@@H](C)C[C@@]56OC(=O)C(=C6O)OC(=O)[C@@]34C)O[C@@H]2C)O[C@H](C)[C@H]1O,-5.26% [at 15.3 µM],–
O=C(N[C@@H]1CC[C@@H](c2cccc(F)c2F)CN(CC(F)(F)F)C1=O)N1CCC(n2c(=O)[nH]c3ncccc32)CC1,–,inactive [at 48.8 µM]
C=C1[C@@H]2CC[C@@]3(C)[C@H](c4ccoc4)OC(=O)C[C@]13O[C@H]1CC(=O)C(C)(C)[C@H](C(O)C(=O)OC)[C@]12C (some centres undefined),0.798%,–
COc1cc(/C=C/C(=O)O[C@@H]2O[C@H](CO)[C@@H](O)[C@H](O)[C@H]2O)ccc1O,-4.19%,–
CCOC(=O)CSc1nc2c(sc3ccccc32)c(=O)n1CCCN1CCCC1,2.6% [at 48.8 µM],–
